Screening data from PubChem.
The list is not random: actives were taken first. Their share in the collection is about 11%.
3T3 cytotox = Cytotoxic Profiling in NIH 3T3 Cell Line of Diverse Libraries Using Quantitative High-Throughput Screening; NIH 3T3 viability, CellTiter-Glo ATP luminescence, 48-72 h; Potency, µM (highest dose often 96.7 µM), actives largely listed as inhibitors; 94,000 tested, 4.3% active; note: nearly all actives have a fitted effect of over 55% in size
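Cells were seeded at 400 per well, treated with pin-transferred compound, and kept 48 or 72 hr at 37 °C before CellTiter-Glo addition and luminescence imaging of cellular ATP.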
hNpr1 antagonist = Natriuretic polypeptide receptor (hNpr1) antagonism - Primary qHTS. Atrial natriuretic peptide receptor 1 (Homo sapiens), P16066. HEK293 hNpr1 GloSensor cGMP, ANP-stimulated luminescence. Potency, µM (series often up to 46.3 µM), usual class: inhibitors. 76,000 tested, 1.6% active. AID 1347048, 2019; calls by dose curve; note: nearly all actives have a fitted effect of over 60% in size
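HEK293 cells stably expressing human Npr1 and cGMP GloSensor pGS-40F, loaded 2 h with 2% GloSensor reagent, given compound 30 min at room temperature. Luminescence read before and 20 min after 0.1 nM hNppA.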
Luciferase inh = Firefly luciferase inhibition profiling of diverse chemical library using quantitative high-throughput screening | Potency, µM (series often up to 115 µM), actives largely listed as inhibitors | 76,000 tested, 2.5% active | purified P. pyralis luciferase, luminescence, biochemical; note: nearly all actives have a fitted effect of over 65% in size
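Purified 10nM P. pyralis luciferase with 10uM D-luciferin and 10uM ATP in 50mM Tris acetate pH 7.5, 10mM Mg acetate, 0.01% Tween-20, 0.05% BSA. qHTS titration; luminescence read by CCD imager.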
HEK293 tox = Cytotoxic Profiling in HEK 293 Cell Line of Diverse Libraries Using Quantitative High-Throughput Screening; HEK 293 viability, ATP luminescence (CellTiter-Glo), 48-72 h; 94,000 tested, 6.6% active; Potency, µM (top dose mostly 115 µM), hits mostly inhibitors; note: nearly all actives have a fitted effect of over 60% in size
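Cytotoxicity was scored by loss of ATP-coupled luminescence (CellTiter-Glo) in HEK 293 cells. Compound treatment ran 48 or 72 hr at 37 degree Celsius, 5% CO2, 95% humidity.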
Each line names hits and unclear results; the compound was inactive in the other large screens. Unless noted, calls come from the whole dose curve; as a rule, active = well fitted curve in the direction sought with a large enough effect; inconclusive = small, poorly fitted or top-dose-only effect, or another doubt; inactive = no such curve, though single readings can be large; an effect the other way counts as inactive or inconclusive.

Cc1cc(C)cc(NC(=O)N2c3ccccc3CC2c2noc(C3CCOCC3)n2)c1 (stereo unspecified)	Luciferase inh 39.8µM
Cc1ccc(Cn2cc(-c3ccncc3)cc2C(=O)NCC2CC2)cc1	3T3 cytotox inconclusive, HEK293 tox inconclusive
C#CCNC(=O)C1CCN(c2nccc(Nc3ccccc3Cl)n2)CC1	3T3 cytotox 45µM, HEK293 tox inconclusive (no result: hNpr1 antagonist, Luciferase inh)
O=C(Nc1ccccc1)[C@@H]1C[C@@H](c2cccc(C(F)(F)F)c2)N(CC2CCOCC2)C1	3T3 cytotox inconclusive, hNpr1 antagonist inconclusive, HEK293 tox 56µM
CC(=O)N1CCC(c2nnc3n2C(C(=O)N2CCN(C)CC2)CC3)CC1 (stereo unspecified)	none (no result: hNpr1 antagonist, Luciferase inh)
CS(=O)(=O)c1ccc(OCC2(CNCc3cccc(C(F)(F)F)c3)C[C@@H](O)[C@@H](O)C2)cc1 (stereo partly specified)	3T3 cytotox inconclusive, HEK293 tox 79.4µM
N#Cc1ccc(CN2CC[C@H]3C(=O)NCCCCCCN(Cc4ccncc4)[C@@H]3C2)cc1	3T3 cytotox inconclusive, HEK293 tox inconclusive
O=C1c2cnc(-c3cc(F)cc(F)c3)nc2OCCN1Cc1ccc(F)cc1F	HEK293 tox inconclusive
O=C(c1ccccc1)N1CCC(c2nc(C3CCOCC3)no2)C1 (stereo unspecified)	none
Cn1cc(-c2cnc(Nc3ccc(F)c(Cl)c3)c3c2CCO3)cn1	HEK293 tox inconclusive
CCN(CC)C(=O)[C@@H](C)C1CC[C@@]2(C)CC[C@H](NC(=O)c3ccncc3)[C@@H](C)[C@@H]2[C@H]1O (stereo partly specified)	3T3 cytotox inconclusive
O=C(NC1CCCCC1)N1CCCC1c1noc(COc2ccc(F)cc2)n1 (stereo unspecified)	HEK293 tox inconclusive
CCc1nc2c(c(-c3ccc(O)cc3)n1)CN(Cc1cccc3ccccc13)CC2	3T3 cytotox inconclusive, HEK293 tox 89µM
COc1ccc(-n2cc(-c3ccnc(NCCC4CCCN4C)n3)cn2)cc1 (stereo unspecified)	3T3 cytotox inconclusive, Luciferase inh inconclusive, HEK293 tox inconclusive
O=C(CN1C(=O)NC(c2ccccc2Cl)C2=C1COC2=O)Nc1cccc(F)c1 (stereo unspecified)	Luciferase inh inconclusive, HEK293 tox inconclusive
CCOc1ccc(CN2CCC(CO)(Cc3ccccc3Cl)CC2)cc1	3T3 cytotox inconclusive, HEK293 tox 79µM
COc1cccc(CNC(=O)c2nc3cccnc3n(Cc3ccccc3OC)c2=O)c1	none (no result: hNpr1 antagonist, Luciferase inh)
Cc1ccc(C(=O)Nc2cccc(-c3nnc4n3CCCC4)c2)cc1	Luciferase inh inconclusive
CC(C)c1ccc(-c2nc(C3CC(=O)N(c4ccc(F)cc4)C3)no2)cc1 (stereo unspecified)	hNpr1 antagonist inconclusive, HEK293 tox 35.5µM
CNC(=O)C1CCCN(Cc2cccc(-c3ccc(F)cc3F)c2)C1 (stereo unspecified)	3T3 cytotox inconclusive, HEK293 tox 63µM (no result: hNpr1 antagonist, Luciferase inh)
COCC1CCN(S(=O)(=O)N2CCCCC2CCc2ccccc2)CC1 (stereo unspecified)	3T3 cytotox inconclusive, HEK293 tox 45µM
Cn1ccc(C(=O)N2CCC3(CC2)OC(=O)N(Cc2ccccc2C#N)C3(C)c2ccccc2)n1 (stereo unspecified)	3T3 cytotox inconclusive
CN(c1cc(=O)c2ccnc(-c3ccc(O)c(F)c3)c2o1)C1CCOCC1	3T3 cytotox 8.9µM
CCCNC(=O)c1coc(COc2ccc3c(c2)C(c2cccc(C)c2)N(C(=O)C2CC2)CC3)n1 (stereo unspecified)	3T3 cytotox inconclusive, hNpr1 antagonist inconclusive, HEK293 tox 13µM
CCOC(=O)C1CCN(C(=O)C2COC3(CCCC(C)C3)N2C(=O)c2ccccc2F)CC1 (stereo unspecified)	HEK293 tox inconclusive
COc1ccc(CNC(=O)c2c(C)noc2-c2cc(OC)cc(OC)c2)cc1	HEK293 tox inconclusive
Cc1ccc(NC(=O)NCCc2ncc(C)n2C2CCC2)cc1C	HEK293 tox 79µM
COc1ccc(-c2cnc3[nH]cc(CC(=O)NCc4cccnc4)c3c2)cn1	3T3 cytotox 79µM, Luciferase inh inconclusive, HEK293 tox inconclusive
OC(c1cccc(C(F)(F)F)c1)c1nc(Nc2ccncc2)n[nH]1 (stereo unspecified)	HEK293 tox inconclusive
CN1CCC2(C1)CN(CC1CC1)c1ccc(C(=O)NC3CCCCC3)cc12 (stereo unspecified)	3T3 cytotox 79.4µM, HEK293 tox 89.1µM
COC(=O)[C@H](Cc1ccc(OC)cc1)NC(=O)[C@H]1CN(S(=O)(=O)c2ccccc2)CCN1C(=O)c1cccs1	3T3 cytotox inconclusive, HEK293 tox 79µM
